Only some compounds are listed: those with a hit (about 20% of all), similar ones and a draw of the others.
Pf growth 96h: inhibits malaria parasite growth, 96 h; P. falciparum luciferase reporter growth, 96 h; Potency, µM (doses to about 28.7 µM), usual class: inhibitors; hit rate 6.9% among 320,000
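Erythrocytes infected with luciferase-expressing P. falciparum were dispensed at 2% hematocrit and 0.05% parasitemia (final), then incubated with compounds 96 hours at 37 C in 5% CO2. Luminescence after detection reagent addition reported growth.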
HCMV antiviral: human cytomegalovirus inhibition. hit rate 4.5% among 410,000. activity change, negative = inhibition, % at 57.5 µM. HFF cells, HCMV-luciferase reporter, 72 h; active compounds read low; in the data active = activity change below about -60%; inconclusive = no clear call, values can overlap the other calls; inactive = above about -39%
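Cell-based, HFFs, 1000 cells/well, 16 h 37C; cpds in DMSO + HCMV-luc, MOI 1 PFU/cell; 72 h 37C; OneGlo luminescence after 5 min RT; norm. to buffer vs Salinomycin 10uM.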
Pf growth 48h: P. falciparum growth inhibition at 48 hours (one generation) | hit rate 5.9% among 310,000 | AID 504832 | P. falciparum luciferase growth in erythrocytes, 48 h | Potency, µM (top dose mostly 28.7 µM), usual class: inhibitors
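Luminescence readout; reporter = integrated firefly luciferase in P. falciparum. RBC culture at 2% hematocrit, 0.1% parasitemia final, 37 C/5% CO2; decreased signal taken as growth inhibition.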
Cycloheximide cs: affects cycloheximide protein synthesis inhibition readout, counter-screen | cell reporter, cycloheximide protein synthesis inhibition counterscreen | max response, % | hit rate 12% among 300,000; in the data active = max response mostly above about 13%, no sharp cut-off; inactive = mostly below about 14%; also: read at 38.3 µM for the half of the compounds with a filed dose
Shiga inhibitor: blocks Shiga toxin action in Vero cells | Vero cells, Shiga toxin protein synthesis inhibition reporter | hit rate 9.2% among 290,000 | inhibition, % at 38.7 µM; in the data active = inhibition mostly above about 28%, no sharp cut-off; inactive = mostly below about 43%
Numbers stand for hits; – = inactive; ? = inconclusive; · = not tested or not shown; ! = not active in a repeat. Unless noted, calls follow the shape of the dose curve; as a rule, active = well fitted inhibition curve with a large enough effect; inconclusive = small, poorly fitted or top-dose-only effect, or another doubt; inactive = no such curve, though single readings can be large or run the other way.

SMILES | Pf growth 96h | HCMV antiviral | Pf growth 48h | Cycloheximide cs | Shiga inhibitor
COc1ccc(CNc2ncnc3c2nc2n3CCCC2)cc1 | · | – | · | · | ·
CC(C)(C)OC(=O)N1CCC(c2c(C(=O)N3CCOCC3)cnn2-c2cccc(F)c2)CC1 | · | – | · | · | ·
Cc1cc(NCCCN)nc(-c2ccccc2O)n1 | · | – | – | 25 | –
Cc1cc(C)nc(Sc2ncnc3c2oc2ccccc23)n1 | ? | – | ? | – | 50
CCOC(=O)CSc1nc2cc3c(cc2c(=O)n1Cc1ccc(C(=O)NCCc2ccc(OC)c(OC)c2)cc1)OCO3 | · | – | · | · | ·
C=CC(COCc1ccccc1)N([C@@H](Cc1ccccc1)C(=O)OC)S(=O)(=O)c1ccccc1Br (some centres undefined) | · | – | · | · | ·
CC(C)CCN1CCN(C2CSCCSC2)CC1CCO (centres undefined) | – | – | – | – | –
CCCCC[C@@H](O)c1cc2ccccc2c(=O)o1 | · | – | · | · | ·
COc1ccc(NC(=O)Nc2ccc(OCc3ccccc3)cc2)cn1 | – | – | ? | – | –
CCCC(=O)N(CCc1ccc(OC)cc1)Cc1nc2ccccc2c(=O)[nH]1 | 10µM | – | · | – | –
CCCNC(=O)c1ccccc1NC(=O)c1ccc(CSc2ccccc2)cc1 | ? | – | 13µM | 17 | 26
Cc1cc(Nc2ccccc2)nc(N2CCOCC2)n1 | · | – | – | – | –
O=C(NNC(=O)C1CC=CCC1C(=O)O)c1ccc(Cl)cc1 (centres undefined) | – | – | – | – | –
O=C(O)c1ccc(Cl)c(N2C(=O)Nc3ccccc3N2O)c1 | – | -61.0 | – | – | –
O=C(Cn1nc(-c2ccccc2)c2ccccc2c1=O)NN1CCOCC1 | – | – | 15µM | – | –
CCNC(=O)Cn1c(-c2cccs2)cc2ccccc21 | · | – | · | · | ·
O=C(COC(=O)c1ccc2[nH]c3c(c2c1)CCCC3)Nc1ccccc1 | – | – | – | 16 | 42
C=CCSC1=NNC(c2ccc(C(C)(C)C)cc2)=NN1 | – | – | – | 32 | 79
Cc1ccc(/C(O)=C2\C(=O)C(=O)N(CCCN3CCOCC3)C2c2ccccc2F)cc1 (centres undefined) | · | – | · | · | ·
O=C(Cc1ccc(Cl)cc1)Nc1cccc(-c2nnc(-c3ccco3)o2)c1 | – | – | ? | – | –
NC(=O)c1nsc(C(=O)N(c2ccccc2)C(C(=O)NC2CCCC2)c2ccc3ncccc3c2)c1N (centres undefined) | ? | ? | ? | – | –
CCN(CC)c1ccc(-c2nc(-c3ccncc3)no2)cc1[N+](=O)[O-] | · | – | · | · | ·
Nc1nc(Sc2ccc([N+](=O)[O-])c3nonc23)c2[nH]cnc2n1 | · | -85 | · | · | ·
Cc1cc(OC(=O)c2cccc(Br)c2)c([N+](=O)[O-])c(=O)[nH]1 | – | – | – | – | –
CN1CCN(C2=C(NS(=O)(=O)c3ccccc3)C(=O)c3ccccc3C2=O)CC1 | ? | · | 4.15µM | – | –
SMILES | Pf growth 96h | HCMV antiviral | Pf growth 48h | Cycloheximide cs | Shiga inhibitor
CCOc1ccc(C(=O)/C=C/c2ccc(SC)cc2)cc1 | ? | – | – | – | –
CCOC(=O)N1CCN(S(=O)(=O)c2ccc(C(=O)NNc3nc4c(C)cccc4s3)cc2)CC1 | ? | -102.8 | ? | – | –
CC1Cc2ccccc2N1C(=O)CSc1nnc(-c2ccccc2)c(-c2ccccc2)n1 (centres undefined) | – | -83 | – | – | –
O=C1CCC(C(=O)Nc2ccc(Cl)cc2)N1 (centres undefined) | 5.22µM | – | – | – | –
O=c1c2ccccc2[nH]c(=S)n1CCN1CCCC1 | – | – | – | – | –
Cc1cccnc1CCNCc1c(C(=O)N2C[C@@H](C)O[C@@H](C)C2)nc2ccc(Cl)cn12 | – | – | 10µM | – | –
O=C(NC1=NCCS1)c1ccc(C(F)(F)F)cc1 | – | – | – | 33.7 | 95.7
COc1ccc(NC(=O)COc2ccccc2)c(OC)c1 | · | – | – | 34 | 51
COc1cccc(-n2c(SCC(=O)Nc3ccc4c(c3)CCC4)nc3ccccc3c2=O)c1 | ? | -70 | ? | – | –
Cc1cc(NCC(=O)Nc2ccc(C)c(S(=O)(=O)N3CCOCC3)c2)ccc1Br | · | – | · | · | ·
Cn1c2ccccc2c(=O)c2c(=O)n(-c3ccccc3)c(-c3ccc(C(C)(C)C)cc3)nc21 | 2.62µM | – | 1.85µM | – | –

Screening data deposited in PubChem BioAssay by National Center for Advancing Translational Sciences (NCATS).
